# Assay results taken from PubChem BioAssay (EPA / NIEHS).
# Active and inactive are the calls of the source. How the source made its calls: active means hit-call score of the fitted dose curve at least 0.9, where 1 is the maximum; inactive means score below 0.9.
# Read-out: solute carrier (SLCO1B1), SLCO1B1 (gene 10599)
# Test: LTEA_HepaRG_SLCO1B1: Life Technologies and Expression Analysis (LTEA) Assay for solute carrier (SLCO1B1) using HepaRG (AID 2283530)
# Settings: mRNA level, 48 h; actives raise or lower the signal
# Method in brief: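 HepaRG, serum-free induction medium, 48 h dosing, 8-pt half-log from 100 uM, 0.5% DMSO vehicle, duplicates. Readout: SLCO1B1 mRNA, qRT-PCR, ACTB/GAPDH/POLR2A normalization; up or down fit vs DMSO.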
Structure (SMILES),outcome,AC50
CNC(=O)ON=C(SC)C(=O)N(C)C,inactive,
COc1cc(OC)nc(Sc2cccc(Cl)c2C(=O)O)n1,inactive,
CCC(=O)Nc1ccc(Cl)c(Cl)c1,inactive,
CNC(=O)Oc1cccc2c1OC(C)(C)O2,inactive,
CCCCOC(=O)[C@@H](C)Oc1ccc(Oc2ccc(C#N)cc2F)cc1,inactive,
CC(C)[C@H](C(=O)O[C@H](C#N)c1cccc(Oc2ccccc2)c1)c1ccc(Cl)cc1,inactive,
C#CCC1=C(C)C(OC(=O)C2C(C=C(C)C)C2(C)C)CC1=O (configuration not stated),inactive,
CCOP(=S)(OCC)Oc1ccc([N+](=O)[O-])cc1,inactive,
CSC1=N[C@@](C)(c2ccccc2)C(=O)N1Nc1ccccc1,,35.7 µM (active)
CN(C)C(=O)Nc1cccc(C(F)(F)F)c1,,50 µM (active)
CC(COc1ccc(Oc2ccccc2)cc1)Oc1ccccn1 (configuration not stated),inactive,
CCc1cccc(C)c1N(C(=O)CCl)C(C)COC (configuration not stated),inactive,
CCC(=NOC/C=C/Cl)C1=C(O)CC(C2CCOCC2)CC1=O (configuration not stated),inactive,
CCOP(=S)(OCC)SCCSCC,inactive,
CCC(CC)Nc1c([N+](=O)[O-])cc(C)c(C)c1[N+](=O)[O-],,50 µM (active)
CN(C)NC(=O)CCC(=O)O,inactive,
CCOP(=S)(OCC)Oc1cc(C)nc(C(C)C)n1,inactive,
CC(Oc1cccc(Cl)c1)C(=O)O (configuration not stated),inactive,

# Read-out: Transforming Growth Factor (TGFA), TGFA (gene 7039)
# Test: LTEA_HepaRG_TGFA: Life Technologies and Expression Analysis (LTEA) Assay for Transforming Growth Factor (TGFA) using HepaRG (AID 2283532)
# Settings: mRNA level, 48 h; actives raise or lower the signal
# Method in brief: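 qRT-PCR read-out of TGFA transcript, normalized to three housekeeping genes, fitted bidirectionally against 0.5% DMSO baseline. Human HepaRG cultures received chemicals for 48 h at eight half-log concentrations, top 100 uM.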
Structure (SMILES),outcome,AC50
CCOP(=O)(SC(C)CC)N1CCSC1=O (configuration not stated),inactive,
FC(F)C(F)(F)OCC(Cn1cncn1)c1ccc(Cl)cc1Cl (configuration not stated),,62.2 µM (active)
CC(C1CC1)C(O)(Cn1cncn1)c1ccc(Cl)cc1 (configuration not stated),inactive,
Cc1cc(C2CC2)nc(Nc2ccccc2)n1,inactive,
COc1cccc(C(=O)NN(C(=O)c2cc(C)cc(C)c2)C(C)(C)C)c1C,inactive,
CC[C@H](C)[C@H]1O[C@]2(C=C[C@@H]1C)C[C@@H]1C[C@@H](C/C=C(\C)[C@@H](O[C@H]3C[C@H](OC)[C@@H](O[C@H]4C[C@H](OC)[C@@H](NC)[C@H](C)O4)[C@H](C)O3)[C@@H](C)/C=C/C=C3\CO[C@@H]4[C@H](O)C(C)=C[C@@H](C(=O)O1)[C@]34O)O2,inactive,
CCCCOC(=O)c1ccccc1C(=O)O,inactive,
Nc1nc(N)nc(NC2CC2)n1,inactive,
CCC(=O)Nc1ccc(Cl)c(Cl)c1,inactive,
CCOP(=S)(OCC)Oc1ccc([N+](=O)[O-])cc1,inactive,
CSC1=N[C@@](C)(c2ccccc2)C(=O)N1Nc1ccccc1,,29.7 µM (active)
CCOP(=S)(OCC)Oc1cc(C)nc(C(C)C)n1,inactive,
CC(Oc1cccc(Cl)c1)C(=O)O (configuration not stated),inactive,

# Read-out: Transforming Growth Factor (TGFB1), TGFB1 (gene 7040)
# Test: LTEA_HepaRG_TGFB1: Life Technologies and Expression Analysis (LTEA) Assay for Transforming Growth Factor (TGFB1) Transporter using HepaRG (AID 2283533)
# Settings: mRNA level, 48 h; actives raise or lower the signal
# Method in brief: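 HepaRG, 48 h post-plating, switched to serum-free induction medium; chemicals 100 uM top, half-log, 8 pts, 0.5% DMSO, dup; 48 h exposure; RNA → Fluidigm TaqMan qRT-PCR; norm ACTB/GAPDH/POLR2A; bidirectional fit vs DMSO.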
Structure (SMILES),outcome,AC50
CCOP(=O)(SC(C)CC)N1CCSC1=O (configuration not stated),inactive,
CCCSP(=O)(OCC)Oc1ccc(Br)cc1Cl (configuration not stated),inactive,
CSc1nnc(C(C)(C)C)c(=O)n1N,inactive,
Cc1ccn2nc(S(=O)(=O)Nc3c(F)cccc3F)nc2n1,inactive,
CC(C)=CC1C(C(=O)OCN2C(=O)C3=C(CCCC3)C2=O)C1(C)C (configuration not stated),inactive,
FC(F)C(F)(F)OCC(Cn1cncn1)c1ccc(Cl)cc1Cl (configuration not stated),,28.8 µM (active)
CC(C1CC1)C(O)(Cn1cncn1)c1ccc(Cl)cc1 (configuration not stated),inactive,
Cc1cc(C2CC2)nc(Nc2ccccc2)n1,inactive,
COc1cccc(C(=O)NN(C(=O)c2cc(C)cc(C)c2)C(C)(C)C)c1C,inactive,
C[N+]1(C)CCCCC1,inactive,
CC[C@H](C)[C@H]1O[C@]2(C=C[C@@H]1C)C[C@@H]1C[C@@H](C/C=C(\C)[C@@H](O[C@H]3C[C@H](OC)[C@@H](O[C@H]4C[C@H](OC)[C@@H](NC)[C@H](C)O4)[C@H](C)O3)[C@@H](C)/C=C/C=C3\CO[C@@H]4[C@H](O)C(C)=C[C@@H](C(=O)O1)[C@]34O)O2,inactive,
COP(=O)(OC)C(O)C(Cl)(Cl)Cl (configuration not stated),inactive,
S=C1NCCN1,inactive,
CCNc1nc(Cl)nc(NC(C)(C)C#N)n1,inactive,
CON=C(C(=O)OC)c1ccccc1CON=C(C)c1cccc(C(F)(F)F)c1,inactive,
CCCCOC(=O)c1ccccc1C(=O)O,inactive,
Nc1nc(N)nc(NC2CC2)n1,inactive,
C[Si](Cn1cncn1)(c1ccc(F)cc1)c1ccc(F)cc1,,34.1 µM (active)

Structure (SMILES),outcome,AC50
CNC(=O)ON=C(SC)C(=O)N(C)C,inactive,
COc1cc(OC)nc(Sc2cccc(Cl)c2C(=O)O)n1,inactive,
CCC(=O)Nc1ccc(Cl)c(Cl)c1,inactive,
CNC(=O)Oc1cccc2c1OC(C)(C)O2,inactive,
CCCCOC(=O)[C@@H](C)Oc1ccc(Oc2ccc(C#N)cc2F)cc1,inactive,
CC(C)[C@H](C(=O)O[C@H](C#N)c1cccc(Oc2ccccc2)c1)c1ccc(Cl)cc1,inactive,
C#CCC1=C(C)C(OC(=O)C2C(C=C(C)C)C2(C)C)CC1=O (configuration not stated),inactive,
CCOP(=S)(OCC)Oc1ccc([N+](=O)[O-])cc1,inactive,
CSC1=N[C@@](C)(c2ccccc2)C(=O)N1Nc1ccccc1,inactive,
CN(C)C(=O)Nc1cccc(C(F)(F)F)c1,inactive,
CC(COc1ccc(Oc2ccccc2)cc1)Oc1ccccn1 (configuration not stated),inactive,
CCc1cccc(C)c1N(C(=O)CCl)C(C)COC (configuration not stated),inactive,
CCC(=NOC/C=C/Cl)C1=C(O)CC(C2CCOCC2)CC1=O (configuration not stated),inactive,
CCOP(=S)(OCC)SCCSCC,inactive,
CCC(CC)Nc1c([N+](=O)[O-])cc(C)c(C)c1[N+](=O)[O-],inactive,
CN(C)NC(=O)CCC(=O)O,inactive,
CCOP(=S)(OCC)Oc1cc(C)nc(C(C)C)n1,inactive,
CC(Oc1cccc(Cl)c1)C(=O)O (configuration not stated),inactive,
